Screening data deposited in PubChem by National Center for Advancing Translational Sciences (NCATS).
Pin1 inh: qHTS Assay to Find Inhibitors of Pin1; Peptidyl-prolyl cis-trans isomerase NIMA-interacting 1 (Homo sapiens), Q13526; Pin1 FP peptide displacement, HiFluor488, 10 min; Potency, µM (top dose mostly 115 µM), for inactives: at the highest dose activity, negative = inhibition, usual class: inhibitors; hit rate 0.009% among 390,000; AID 504891, 2011; active = well fitted inhibition curve with a large enough effect in the polarisation, with a control signal flat, not every such curve was filed as active; inconclusive = small, poorly fitted or top-dose-only effect, or effect the other way, or a change in a side signal; inactive = no such curve, though single readings can be large or run the other way; the % refers to the polarisation; note: potency is the fitted concentration of half-maximal effect; % is set by controls: 0 for no effect and ±100 for the full control effect
Target sequence (Q13526 whole entry, looked up): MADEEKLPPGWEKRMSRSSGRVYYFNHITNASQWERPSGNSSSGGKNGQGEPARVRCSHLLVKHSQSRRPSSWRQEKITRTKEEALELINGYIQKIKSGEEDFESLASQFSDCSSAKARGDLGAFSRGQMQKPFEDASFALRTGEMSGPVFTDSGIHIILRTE
B2AR arrestin: qHTS assay of beta-arrestin-biased ligands of beta2-adrenergic receptor; AID 492947, 2010; hit rate 0.02% among 330,000; Potency, µM (titrated, usually from 46.1 µM), for inactives: top-dose activation, usual class: activators; beta-arrestin recruitment to beta2AR, cell-based reporter;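 note: potency is the fitted concentration of half-maximal effect; 0% = DMSO controls and full agonism = EC100 isoproterenol or metaproterenol; nearly all actives have a fitted effect of over 65% in size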
p53 reactivator: qHTS assay for re-activators of p53 using a Luc reporter | H1299 p53-A138V BP100-luciferase reporter, luminescence, 24 h | Potency, µM (series often up to 92.2 µM), without a hit: at the highest dose activity change, positive = activation, usual class: activators | hit rate 0.063% among 320,000 | AID 504706, 2011; note: potency is the fitted concentration of half-maximal effect; % of control where 0% means no effect; nearly all actives have a fitted effect of over 45% in size
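H1299 (p53-null), stable ts p53-A138V + BP100-Luc; 1000 cells/well, Opti-MEM/10% FBS; cpd 4 pt, 1:5; 24 h, 37 deg C, 5% CO2; detection reagent 10 min RT; luminescence.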
PI4K2A inh: qHTS for small molecular inhibitors of PI4K2A | Phosphatidylinositol 4-kinase type 2-alpha (Homo sapiens), Q9BTU6 | purified PI4K2A, ADP-Glo luminescence, 1 h; stronger effect = lower value | activity change, negative = inhibition, % at 76.9 µM | hit rate 0.13% among 420,000; in the data active = activity change below about -50%; inconclusive = mostly about -30% to -49%;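 note: -100% = wells without enzyme as full effect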
Target sequence (Q9BTU6 whole entry, looked up): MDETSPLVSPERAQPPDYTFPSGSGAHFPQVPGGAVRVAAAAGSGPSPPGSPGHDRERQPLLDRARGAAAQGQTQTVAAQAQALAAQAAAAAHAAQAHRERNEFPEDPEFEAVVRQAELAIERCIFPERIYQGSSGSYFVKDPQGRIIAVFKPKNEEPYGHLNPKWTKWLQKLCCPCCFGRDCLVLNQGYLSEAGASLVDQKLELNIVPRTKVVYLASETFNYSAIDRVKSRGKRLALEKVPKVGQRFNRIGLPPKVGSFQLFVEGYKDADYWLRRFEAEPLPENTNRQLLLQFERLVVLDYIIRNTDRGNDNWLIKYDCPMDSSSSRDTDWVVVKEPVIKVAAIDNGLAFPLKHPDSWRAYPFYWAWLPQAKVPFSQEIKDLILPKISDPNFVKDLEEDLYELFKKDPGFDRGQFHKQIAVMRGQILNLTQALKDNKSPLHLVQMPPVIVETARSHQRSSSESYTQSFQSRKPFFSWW
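Compounds are screened against recombinant PI4K2A using PI as substrate and ATP, the latter dispensed at 300 microM. Reactions run one hour at ambient temperature before ADP-Glo detection; full inhibition defined by wells lacking enzyme.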
Giardia killer: Small Molecules that selectively kill Giardia lamblia: qHTS; Giardia lamblia trophozoite viability; activity change, % at 7.66 µM, hits read low; hit rate 0.15% among 340,000; AID 540267, 2011; in the data active = activity change below about -80%; inconclusive = between about -30% and that limit;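 note: parasites exposed to compound for two days anaerobically before the ATP read; % is set by controls: 0 for no effect and ±100 for the full control effect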
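Luminescence from cellular ATP indicates surviving trophozoites (100 cells/well) following 48 hrs anaerobic compound treatment at 37 deg C; signal develops 15-30 min at room temperature.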
Epigenetic reg: Quantitative High-Throughput Screen for Regulators of Epigenetic Control; murine LDR cells, GFP reporter derepression, 30 h; Potency, µM (highest dose often 53.9 µM), inactives show at the top dose GFP activation, actives largely listed as activators; hit rate 0.2% among 280,000; AID 1865, 2009; note: potency is the fitted concentration of half-maximal effect; % of control where 0% means no effect; nearly all actives have a fitted effect of over 60% in size
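Murine LDR cells carrying a silenced, genomically integrated CMV-driven GFP reporter were exposed to compound for 30 hours at 37 C. After PBS washes, GFP-positive cells (20–120 um objects) were counted by laser-scanning microplate cytometry.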
* = called active by the depositor; i = inactive; u = inconclusive; x = no result shown. Compounds with a hit are over-represented: about 0.44% of the library has one in this group of screens. Unless noted, calls come from the whole dose curve; as a rule, active = well fitted curve in the direction sought with a large enough effect; inconclusive = small, poorly fitted or top-dose-only effect, or another doubt; inactive = no such curve, though single readings can be large; an effect the other way counts as inactive or inconclusive.

SMILES	Pin1 inh	B2AR arrestin	p53 reactivator	PI4K2A inh	Giardia killer	Epigenetic reg
OC(c1ccccc1)(c1nc(-c2ccc3ccccc3c2)cs1)C(F)(F)F (stereo not drawn)	x	x	x	-2	x	x
N#CN1CCC(NC(=O)c2cccc(C(F)(F)F)c2)CC1	-19%	x	x	x	x	x
COc1ccc2nc(-c3cccc(F)c3)sc2c1	-3%	x	x	x	x	x
Nc1ccc(C(=O)OCC(O)CO)cc1 (stereo not drawn)	x	x	x	4	x	x
COc1cc2c(cc1OC)C(=O)CC2	x	x	x	-2	x	x
N#Cc1c(C(F)(F)F)cc(-c2cccs2)nc1SCC(=O)Nc1cccc(Br)c1	u	x	x	-2	x	10µM*
N#Cc1c(NC(=S)NC(=O)c2ccccc2)sc2c1CCCC2	3%	-1%	u	-1	0	0%
CCNC(=S)NNC(=O)c1cc(-c2ccc(OCC)cc2)nc2ccccc12	3%	-2%	-8%	-29	-81*	4%
CCN1CCN(c2c(/C=C3\SC(=S)N(Cc4ccco4)C3=O)c(C)c(C#N)c(=O)n2C)CC1	u	-1%	-3%	-11	-10	7.1µM*
Cc1cc(C)c(S(=O)(=O)/N=C2/C=C(Sc3ncn[nH]3)C(=O)c3ccccc32)cc1C	38µM*	-2%	-32%	-54*	1	-2%
Oc1ccc(Nc2ccccc2F)c2cccnc12	-12%	x	x	-52*	x	x
CCOC(=O)c1nn(-c2ccc(Cl)cc2)c(=O)c(C#N)c1C	3%	0%	28%	-3	-23	x
CCCCN1C(=O)/C(=C/C=C2\Oc3ccccc3N2CC)SC1=S	u	0%	-3%	4	21	1µM*
Cn1cc([N+](=O)[O-])c(C(=O)Nc2ccc3nc(-c4ccccc4)[nH]c3c2)n1	22%	0%	22µM*	1	3	-2%
O=C1CCCN1CCCN=c1c([N+](=O)[O-])nn(-c2ccc(Cl)cc2)n1O	-1%	0%	27%	0	u	2%
COc1cc2ccccc2cc1C(=O)OCC(=O)c1c(N)n(C)c(=O)n(C)c1=O	6%	0%	-11%	-3	6	x
COc1ccc(-n2nc([N+](=O)[O-])c(=NCc3ccc4c(c3)OCO4)n2O)cc1	0%	-1%	u	1	-92*	u
CCCN1CCN(c2cccc(Nc3nn4c(=O)c5ccccc5nc4s3)c2)CC1	6%	x	x	x	x	x
O=C(Nc1nc2c(s1)CN(Cc1ccccc1)CC2)C1CCC1	14%	-1%	6%	3	20	6%
O=C1C(=Cc2cccn2-c2ccccc2)C(=O)c2ccccc21	u	0%	2%	-2	14	11µM*
CCc1ccc(/C=C2\CN(CC)Cc3c2nc2ccccc2c3C(=O)O)cc1	u	0%	1%	-4	-12	16µM*
CC1CCCCN1CCCOC(=O)c1ccc(OC2CCCCC2)cc1 (stereo not drawn)	x	x	x	2	x	x
Cc1cc(N2CCCC2)ccc1/C=C1\NC(=S)N(C)C1=O	u	u	7%	2	-4	u
Cc1ccc(CN=c2c([N+](=O)[O-])nn(-c3ccc4c(c3)OCCO4)n2O)cc1	-4%	6%	u	2	-87*	3%
Cc1ccc(C(c2c(O)nc3n(c2=O)CCS3)c2c(O)nc3n(c2=O)CCS3)cc1	-5%	0%	5%	-52*	-8	-1%
SMILES	Pin1 inh	B2AR arrestin	p53 reactivator	PI4K2A inh	Giardia killer	Epigenetic reg
Cc1cccc(N=Nc2c(C)c(C#N)c(O)[nH]c2=O)c1	24%	-1%	7%	0	-97*	-1%
Cc1ccc2nsnc2c1NC(=O)c1ccc(-c2cc(Cl)ccc2Cl)o1	20%	0%	-52%	0	-5	3%
O=C(Nc1ccccn1)c1ccc([N+](=O)[O-])o1	-6%	-1%	u	0	-93*	-1%
Cc1ccc(-c2cn3cccc(C)c3n2)cc1	1%	0%	2%	-4	-13	0%
COc1cc(N)c2ncccc2c1Br	7%	x	x	-52*	1	x
Cc1ccc(N=c2c([N+](=O)[O-])nn(-c3ccccc3)n2O)c(C)c1	1%	0%	u	0	u	-1%
CC(=O)c1cc(C(=O)Nc2ccc3ccccc3c2)c(C)o1	4%	-1%	7%	-1	-20	x
NS(=O)(=O)c1ccc(N=Nc2c[nH]c(=O)c(O)c2)cc1	u	1%	-2%	-62*	4	1%
COc1ccc2c(c1)Cc1sc(NC(=O)c3cccc(C)c3)nc1-2	6%	x	x	-54*	x	-1%
Cc1cc2c(s1)c1cnn(Cc3ccc(OC(F)F)cc3)c(=O)c1n2C	-1%	x	x	x	x	x
CCOc1ccc(C(=O)O/N=C(\N)c2ccccn2)cc1	0%	-1%	-18%	-88*	-13	x
O=C1NC(c2ccccc2)(c2ccccc2)C(=O)N1COP(=O)(O)O	x	x	x	2	x	x
CCOC(=O)c1nn(-c2ccc(Cl)cc2Cl)c(=N)c(C#N)c1C	x	0%	-3%	x	x	11µM*
O=C(N/N=C/c1ccc([N+](=O)[O-])o1)c1ccccc1-n1cccc1	-1%	-1%	29%	0	-99*	x
CCOc1ccc(-c2cn3ccccc3n2)cc1	6%	0%	-3%	-52*	u	3%
COc1ccc(C2Nc3ccc(Cl)cc3C(=O)N2Cc2ccccc2)cc1COc1ccc(NC(C)=O)cc1 (stereo not drawn)	-1%	x	x	x	x	x
Cc1ccc(C(C)C)c(OCc2ccc(C(=O)N/N=C/c3ccc(O)c(O)c3)cc2)c1	-1%	0%	-5%	-1	9	0%
COc1ccc2c(c1)Cc1sc(NC(=O)c3cccc(Cl)c3)nc1-2	1%	x	x	-13	x	-1%
Cc1ccc(C)c(NC(=S)c2ccccn2)c1	-7%	11µM*	u	0	0	u
COc1cc(F)c(S(=O)(=O)N2CCN(S(=O)(=O)c3ccc(N)cc3)CC2)c(F)c1	5%	x	x	x	x	x
N#C/C(=C\c1ccc(N2CCOCC2)o1)c1nc2ccccc2[nH]1	u	0%	6%	-5	1	13µM*
C=C(C)c1cc2c(s1)c1cnn(Cc3ccccc3F)c(=O)c1n2C	0%	x	x	x	x	x
COc1cccc(C2c3c(ncn(-c4ccccc4C#N)c3=N)Oc3ccc4ccccc4c32)c1 (stereo not drawn)	5%	x	x	x	x	x
O=C(NCC(c1ccc(F)cc1)N1CCOCC1)c1ccc([N+](=O)[O-])o1 (stereo not drawn)	0%	0%	-19%	6	-101*	x
COc1cc(F)c(S(=O)(=O)N2CCCN(S(=O)(=O)c3cccc(NC(C)=O)c3)CC2)c(F)c1	1%	x	x	x	x	x
CN(C)c1ccc(Cc2cc3c(O)ccc(O)c3cc(Cc3ccc(N(C)C)cc3)c2=O)cc1	x	x	x	-56*	-18	x
